According to PubChem BioAssay (NCATS):
Inconclusive results are not listed. Entries that show only a call come without a potency. Active and inactive are the calls of the source. The call rests on the fitted dose curve.

molecular target: Nucleoprotein (Lymphocytic choriomeningitis virus (strain Armstrong)) (UniProt P09992); assay: qHTS for Inhibitors of the Functional Ribonucleoprotein Complex (vRNP) of Lymphocytic Choriomeningitis Arenaviruses (LCMV): LCMV Primary Screen - GLuc reporter signal (AID 1347086); details: LCMV minigenome vRNP cell assay, Gaussia luciferase reporter; series mostly up to 57.5 µM; further: nearly all actives have a fitted effect of over 70% in size
Sequence (P09992 whole entry, looked up): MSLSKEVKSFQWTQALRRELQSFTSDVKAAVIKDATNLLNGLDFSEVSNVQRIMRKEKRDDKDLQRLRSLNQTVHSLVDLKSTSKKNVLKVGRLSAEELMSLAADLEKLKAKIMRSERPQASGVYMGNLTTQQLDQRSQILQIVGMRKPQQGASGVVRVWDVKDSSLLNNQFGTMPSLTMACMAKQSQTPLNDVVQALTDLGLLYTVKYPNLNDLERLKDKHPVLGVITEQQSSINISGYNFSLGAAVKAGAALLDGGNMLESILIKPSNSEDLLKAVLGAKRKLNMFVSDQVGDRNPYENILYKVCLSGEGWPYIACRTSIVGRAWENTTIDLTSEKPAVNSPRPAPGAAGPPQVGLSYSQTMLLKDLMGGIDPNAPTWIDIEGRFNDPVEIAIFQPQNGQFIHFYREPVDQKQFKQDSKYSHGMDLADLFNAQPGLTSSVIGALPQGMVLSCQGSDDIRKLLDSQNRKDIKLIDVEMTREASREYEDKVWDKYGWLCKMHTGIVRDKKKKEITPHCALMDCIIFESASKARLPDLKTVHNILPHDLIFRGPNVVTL

Row | Structure (SMILES) | Potency
1 | Cn1c(=O)c2c(ncn2CC(O)CO)n(C)c1=O (stereo not drawn) | inactive
2 | O=C(O)P(=O)(O)O | inactive
3 | CC1=C(C(=O)O)N2C(=O)[C@@H](NC(=O)[C@H](N)c3ccccc3)[C@H]2SC1 | inactive
4 | CC[N+](C)(C)c1cccc(O)c1 | inactive
5 | CCOC(=O)[C@H](CCc1ccccc1)N[C@@H](C)C(=O)N1[C@H](C(=O)O)C[C@@H]2CCC[C@@H]21 | inactive
6 | Nc1[nH]c(=O)ncc1F | inactive
7 | O=C1[C@H](CC[C@H](O)c2ccc(F)cc2)[C@@H](c2ccc(O)cc2)N1c1ccc(F)cc1 | inactive
8 | C[C@H]1c2cccc(O)c2C(O)=C2C(=O)[C@]3(O)C(O)=C(C(N)=O)C(=O)[C@@H](N(C)C)[C@@H]3[C@@H](O)[C@@H]21 | inactive
9 | CCCN(CCC)CCc1cccc2c1CC(=O)N2 | inactive
10 | CN1CCN(CCCN2c3ccccc3Sc3ccc(Cl)cc32)CC1 | inactive
11 | O=NN(CCCl)C(=O)NC1CCCCC1 | inactive
12 | CCOC(=O)Nc1ccc2c(c1)N(C(=O)CCN1CCOCC1)c1ccccc1S2 | inactive
13 | Oc1ccc(C2CNCCc3c2cc(O)c(O)c3Cl)cc1 (stereo not drawn) | inactive
14 | CC1(C)S[C@@H]2[C@H](NC(=O)C(C(=O)O)c3ccccc3)C(=O)N2[C@H]1C(=O)O (stereo partly drawn) | inactive
15 | CCN(CCO)CCCC(C)Nc1ccnc2cc(Cl)ccc12 (stereo not drawn) | inactive
16 | C[C@]12CC[C@@H]3c4ccc(O)cc4C[C@@H](CCCCCCCCCS(=O)CCCC(F)(F)C(F)(F)F)[C@H]3[C@@H]1CC[C@@H]2O (stereo partly drawn) | inactive
17 | CC(=O)OCC(CCn1cnc2cnc(N)nc21)COC(C)=O | inactive
18 | Cc1c(O)cccc1C(=O)N[C@@H](CSc1ccccc1)[C@H](O)CN1C[C@H]2CCCC[C@H]2C[C@H]1C(=O)NC(C)(C)C | inactive
19 | C=C[C@H]1CN2CC[C@H]1C[C@@H]2[C@@H](O)c1ccnc2ccc(OC)cc12 | inactive
20 | Cc1cn[nH]c1 | inactive
21 | CCOC(=O)c1ncn2c1CN(C)C(=O)c1cc(F)ccc1-2 | inactive
22 | CC(C)NCC(O)COc1ccc(CCOCC2CC2)cc1 (stereo not drawn) | inactive
23 | CCOc1ccccc1OCCN[C@H](C)Cc1ccc(OC)c(S(N)(=O)=O)c1 | inactive
